The nature of assay [1]: Cell Viability - HUV-EC-C (AID 542).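 Note: cells exposed to compound for 40 hours; % is set by controls: 0 for no effect and ±100 for the full control effect; nearly all actives have a fitted effect of over 35% in size.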 The method in brief: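 Decrease in cellular ATP, quantified by luciferase luminescence, reflects toxicity in normal human vascular endothelial HUV-EC-C cells given compound for 40 hr in complete culture medium. Values are AC50s from concentration-response curves.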
A short description of assay [2]: Cellular Toxicity (caspase-3) HepG2 (AID 654).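 Note: cells exposed to compound for 16 hours before reading; 0% = DMSO alone and 100% = caspase signal from 100 µM tamoxifen.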 The method in brief: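 qHTS, HepG2, 1500 cells/well, complete medium; cpd 16 h 37 °C; Caspase-Glo 3/7, 20 min RT; lum. Norm: DMSO vs 100 uM tamoxifen; AC50 Hill fit.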
A short description of assay [3]: Cellular Toxicity (caspase-3) MRC-5 (AID 659).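 Note: 0% = DMSO basal and 100% = 10 µM staurosporine.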 The method in brief:
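Concentration-dependent caspase 3/7 activation is measured in human normal lung fibroblasts (MRC-5) following 16-hour treatment. AC50 values come from standard Hill-equation modeling of luminescence normalized to DMSO and 10 uM staurosporine.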

Assay [4] is described as follows: Cellular Toxicity (caspase-3) Mesangial (AID 660).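 Note: combined caspase 3 and 7 activity read by Caspase-Glo luminescence; cells exposed to compound for 16 h before the caspase read.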 A digest of the protocol: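 Concentration-response qHTS: compound-induced rise in caspase 3/7 luminescence in human mesangial cells after 16 h, normalized to DMSO and 100 uM tamoxifen controls.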
A short description of assay [5]: Cellular Toxicity (caspase-3) Hek293 (AID 664).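 Note: cells exposed to compound for 16 h at 37 °C before readout.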 The following applies: HEK293 caspase-3 activation, DMSO = 0%, 100 µM tamoxifen = 100%; at 92.2 µM (top of the series). A digest of the protocol:
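Activation of caspase-3/7 is measured as increased luminescence from cleaved peptide-aminoluciferin substrate in HEK293 cells treated 16 hours at 37 °C. AC50 values come from Hill-equation fits of concentration-response data.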

The nature of assay [6]: Cellular Toxicity (caspase-3) NIH 3T3 (AID 666).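 Note: caspase signal read after 16 h compound exposure; 0% = DMSO basal and 100% = 100 µM tamoxifen stimulation.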 The method in brief: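 Concentration-response qHTS in NIH 3T3 mouse fibroblasts scores caspase-3/7 activation as rising luminescence after 16 hr compound exposure. Signals are scaled between DMSO-only and 100 uM tamoxifen.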
The nature of assay [7]: MultiTox-Fluor Cytotoxicity Assay - LYMP1-002 - Live Cells (AID 955).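 Note: cells exposed to compound for 16 hours; % is set by controls: 0 for no effect and ±100 for the full control effect.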 A digest of the protocol:
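Cytotoxicity in the human lymphoblastoid line LYMP1-002 is measured as loss of live-cell protease activity after 16 h treatment in complete culture medium. AC50 is derived from Hill-equation fits of qHTS concentration-response data.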

Assay [8] in a line: Cell Viability - LYMP1-003 - Assay at 40 hr (AID 964). Note: % is set by controls: 0 for no effect and ±100 for the full control effect; nearly all actives have a fitted effect of over 60% in size. A digest of the protocol: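 This qHTS cytotoxicity screen treats human lymphoblastoid cells (LYMP1-003) with compounds for 40 hr and quantifies cellular ATP via luciferase luminescence.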
The nature of assay [9]: Cell Viability - LYMP2-004 (AID 966). Note: nearly all actives have a fitted effect of over 65% in size. Note: potency is the fitted concentration of half-maximal effect. A digest of the protocol: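 Acute toxicity is scored as a concentration-dependent drop in intracellular ATP, quantified by luciferase luminescence, in human lymphoblastoid cells exposed to compound for 24 hr. AC50 derives from Hill-equation modelling.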
The nature of assay [10]: Cell Viability - LYMP2-009 (AID 968).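 Note: cells exposed to compound for 24 h at 37 °C; nearly all actives have a fitted effect of over 55% in size.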 Note: potency is the fitted concentration of half-maximal effect.
A short description of assay [11]: Cell Viability - LYMP2-011 (AID 969). Note: nearly all actives have a fitted effect of over 60% in size. Note: potency is the fitted concentration of half-maximal effect. A digest of the protocol: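 Acute toxicity is scored as a concentration-dependent drop in intracellular ATP of a human lymphoblastoid line after 24 hr treatment. Values are AC50s modeled with the Hill equation.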
Assay [12] in a line: Cell Viability - LYMP2-017 (AID 972).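 Note: cells exposed to compound for 24 hours at 37 °C; nearly all actives have a fitted effect of over 55% in size.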 Note: potency is the fitted concentration of half-maximal effect. A digest of the protocol: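 Steps: plate 2500 lymphoblastoid cells per well; incubate 5 hr at 37 C; add compound across a concentration series and incubate 24 hr at 37 C; add CellTiter-Glo and read luminescence after 30 min at room temperature; fit Hill curves for AC50.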
Assay [13] in a line: Cell Viability - LYMP2-025 (AID 976).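 Note: cells exposed to compound for 24 h at 37 °C; plate controls were DMSO only for no effect and tetraoctylammonium bromide control for full effect.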 The method in brief:
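In qHTS format, LYMP2-025 lymphoblastoid cells in complete culture medium received compound for 24 hr; ATP-based CellTiter-Glo signal gave viability, with AC50 derived by Hill equation.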

In assay [14] the target is Vitamin D3 receptor (Homo sapiens) (UniProt P11473). Nature of the assay: qHTS assay for small molecule agonists of vitamin D receptor signaling (AID 588543; calls by dose curve;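 note: 0% = DMSO basal and 100% = reference agonist control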). A digest of the protocol:
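Reporter cells (HEK293T, VDR-UAS-bla) were seeded in medium with 2% charcoal-stripped serum and incubated 5 h, then compounds in concentration series were added for 16 h at 37 °C. Stimulation was scaled between DMSO basal and 50 nM 1α,25-dihydroxyvitamin D3.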

A short description of assay [15]: qHTS assay for small molecule activators of the p53 signaling pathway (AID 651743; active = well fitted activation curve with a large enough effect in the signal ratio, not every such curve was filed as active; the % refers to the signal ratio; note: % of control where 0% means no effect). The following applies: HCT-116 p53RE-bla, beta-lactamase FRET ratio, 16 h; activation: active compounds read high. A digest of the protocol:
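Screen for p53 pathway agonists uses stably transfected p53RE-bla HCT-116 cells, 4,000 per well, treated 16 h at 37 C with compounds in DMSO.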
Background: In qHTS, concentration-response curves come from the screen itself.

The nature of assay [16]: qHTS assay for small molecule disruptors of the mitochondrial membrane potential - 1 hr assay (AID 651754; calls by dose curve; note: nearly all actives have a fitted effect of over 35% in size; note: potency is the fitted concentration of half-maximal effect). A digest of the protocol: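 Steps: seed HepG2 cells and let attach overnight; pin-transfer compound or vehicle; incubate 1 hr at 37C; add Mito-MPS dye for 30 min; read two-channel fluorescence for monomer and aggregate forms.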
The target in assay [17] is Nuclear receptor ROR-gamma (Homo sapiens) (UniProt P51449). Nature of the assay: qHTS assay for small molecule antagonists of the retinoid-related orphan receptor gamma (ROR-gamma) signaling pathway (AID 651802).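 Note: CHO cells with doxycycline-induced ROR-gamma expression; luciferase reporter luminescence driven by ROR response element; % is set by controls: 0 for no effect and ±100 for the full control effect; nearly all actives have a fitted effect of over 60% in size.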 A digest of the protocol:
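Antagonism is scored as a fall in luminescence from a RORE-luciferase reporter in CHO cells expressing ROR under a TET-inducible promoter, measured 16hr after doxycycline induction in the presence of compound.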

A short description of assay [18]: qHTS assay for small molecule agonists of the antioxidant response element (ARE) signaling pathway measured by Nrf2-dependant transcriptional activity (AID 720636; active = well fitted curve in the direction sought with a large enough effect in the repeat runs; an effect the other way counts as inactive or inconclusive;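 note: HepG2 cells with an ARE-driven luciferase reporter; % of control where 0% means no effect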). The method in brief:
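Attachment 6 hr at 37 C, then compound versus DMSO vehicle for 16 hr in ARE-luc HepG2 cells (1% dialyzed FBS); luminescence recorded 30 min after ONE-Glo addition at room temperature.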

Assay [19] in a line: qHTS assay for small molecule agonists of the antioxidant response element (ARE) signaling pathway measured by Nrf2-dependant transcriptional activity - cell viability counter screen (AID 720653; active = well fitted curve in the direction sought with a large enough effect in the repeat runs; an effect the other way counts as inactive or inconclusive; note: % is set by controls: 0 for no effect and ±100 for the full control effect). Particulars: ARE-bla HepG2 viability, CellTiter-Glo ATP luminescence, 16 h; active compounds read low. A digest of the protocol:
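Cytotoxicity counter screen: intracellular ATP quantified by CellTiter-Glo luminescence in the same ARE-bla HepG2 plates, after 16 h compound exposure and a 2 h beta-lactamase substrate step.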

Assay [20] can be described thus: Cell Viability - LYMP2-026 (AID 989).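 Note: cells exposed to compound for 24 h at 37 °C; % is set by controls: 0 for no effect and ±100 for the full control effect; nearly all actives have a fitted effect of over 50% in size.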 A digest of the protocol:
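Concentration-dependent loss of intracellular ATP in human lymphoblastoid cells after 24 hr at 37 C, quantified by luciferase luminescence. AC50 derived from standard Hill equation.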

Where “and” joins values, the source holds several entries; their conditions need not be identical. Equal entries are not always repeated. A number with no mark means an inactive call. Records with an inconclusive call do not appear. Calls of active or inactive are those of the source. Unless noted, calls come from the whole dose curve; as a rule, active = well fitted curve in the direction sought with a large enough effect; inconclusive = small, poorly fitted or top-dose-only effect, or another doubt; inactive = no such curve, though single readings can be large; an effect the other way counts as inactive or inconclusive.

Sequence of Nuclear receptor ROR-gamma (Homo sapiens) (P51449 whole entry, looked up): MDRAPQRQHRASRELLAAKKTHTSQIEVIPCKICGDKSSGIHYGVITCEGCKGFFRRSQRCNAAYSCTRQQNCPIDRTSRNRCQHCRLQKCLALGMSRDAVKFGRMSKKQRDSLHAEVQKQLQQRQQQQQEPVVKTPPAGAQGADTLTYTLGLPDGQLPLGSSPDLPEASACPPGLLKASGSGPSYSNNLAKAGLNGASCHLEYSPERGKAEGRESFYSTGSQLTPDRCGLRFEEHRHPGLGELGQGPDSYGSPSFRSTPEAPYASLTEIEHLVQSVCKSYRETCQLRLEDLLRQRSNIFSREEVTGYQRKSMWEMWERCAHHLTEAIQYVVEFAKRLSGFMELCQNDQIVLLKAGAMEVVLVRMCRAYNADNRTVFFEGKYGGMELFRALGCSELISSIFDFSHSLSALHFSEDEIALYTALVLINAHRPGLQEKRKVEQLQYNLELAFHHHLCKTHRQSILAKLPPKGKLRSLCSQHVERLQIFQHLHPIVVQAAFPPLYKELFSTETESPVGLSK
Sequence of Vitamin D3 receptor (Homo sapiens) (P11473 whole entry, looked up): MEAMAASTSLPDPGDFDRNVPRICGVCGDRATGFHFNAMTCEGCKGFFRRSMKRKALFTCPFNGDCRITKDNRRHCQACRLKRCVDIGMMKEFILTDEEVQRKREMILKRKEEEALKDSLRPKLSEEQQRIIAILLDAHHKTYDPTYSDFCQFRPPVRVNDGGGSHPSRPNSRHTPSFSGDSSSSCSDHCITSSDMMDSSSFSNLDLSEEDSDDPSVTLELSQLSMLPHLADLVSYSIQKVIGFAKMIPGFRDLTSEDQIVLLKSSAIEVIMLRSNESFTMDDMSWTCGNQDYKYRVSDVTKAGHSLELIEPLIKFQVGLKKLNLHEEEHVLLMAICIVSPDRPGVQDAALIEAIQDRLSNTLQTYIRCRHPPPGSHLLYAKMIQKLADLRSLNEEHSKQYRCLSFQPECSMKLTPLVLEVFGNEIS

Turning to `O=[N+]([O-])c1ccc(Cl)cc1`, the Potency entry in assay [1], in assay [6], in [8], in assay [9], in assay [10] and in assay [11] was “inactive” each time. Also, the Potency result in assay [12], in [13], in assay [16], in assay [17] and in [18] was “inactive” each time. For the same compound, the compound was called inactive in [2], in assay [3], in assay [4], in [7] and in assay [14]. Besides, in assay [5], the caspase-3 activation was -0.181%. Besides, the activation in [15] is 0.333% and 2.39%. In [19], the max response is -7.74% and 0.776%.
On to `O=[N+]([O-])c1cccc(O)c1`, for which the Potency entry in assay [1], in [8], in [10], in assay [11], in assay [12] and in assay [20] was “inactive” in each case. Moreover, the Potency result in assay [17] and in assay [18] was “inactive” in each case. Also, the call in assay [2], in [3] and in assay [14] was inactive. Besides, the caspase-3 activation in assay [5] was 0.974%. In [15], the activation is -2.9%. For the same compound, in assay [19], the max response is -0.267%.
In the case of `OC[P+](CO)(CO)CO`, the result in [2], in assay [3] and in assay [14] was inactive. Moreover, the caspase-3 activation in assay [5] was 0.818%. For the same compound, the Potency entry in assay [6], in assay [8], in assay [16] and in [18] was “inactive” each time. The Potency is 20 µM (active) in [9], 25.1 µM (active) in assay [10], 39.8 µM (active) in assay [11] and 12.6 µM (active) in [12]. In addition, the activation in assay [15] is 4.85% and 1.14%.
As to `CCCCCc1cc(O)cc(O)c1`, the Potency result in assay [1], in assay [6], in assay [8], in assay [9], in [11] and in assay [12] was “inactive” each time. Moreover, the Potency entry in [13], in assay [20], in [17] and in assay [18] was “inactive” in each case. Also, the compound was classed as inactive in assay [2], in [3], in [4], in assay [7] and in assay [14]. Besides, the caspase-3 activation in assay [5] is 1.25%. Besides, in assay [15], the activation was -2.37%. In assay [16], the Potency is 37.6 µM (active). Also, the max response in assay [19] is 8.35%.
As to `C/C=C/C=O`, the Potency entry in assay [1], in assay [6], in assay [8], in assay [9], in [10] and in [11] was “inactive” throughout. Also, the Potency result in [12], in [13], in assay [20] and in assay [17] was “inactive” throughout. In addition, the compound was called inactive in assay [2], in assay [3], in assay [4], in assay [7] and in assay [14]. Besides, the caspase-3 activation in assay [5] was -1.23%. For the same compound, the max response in assay [19] was -9.77%.
As to `Nc1c(Cl)cc([N+](=O)[O-])cc1Cl`, the compound was classed as inactive in assay [2], in [3], in assay [4], in assay [7] and in [14]. Besides, the caspase-3 activation in assay [5] is 6.24%. Besides, the Potency entry in [6], in assay [8], in assay [9], in [10], in assay [11] and in [12] was “inactive” in each case. Further, the Potency entry in assay [13], in assay [20] and in assay [18] was “inactive” in each case. Besides, the Potency in [16] is 29.8 µM (active). The max response in assay [19] was 8.8% and -9.21%.
As for `ClC=CCl`, the outcome in assay [2], in assay [3], in assay [4], in assay [7] and in [14] was inactive. Further, the caspase-3 activation in assay [5] was -1.83%. Also, the Potency entry in [8], in assay [9], in assay [11], in assay [12], in assay [20] and in assay [16] was “inactive” each time. In addition, the Potency result in assay [17] and in assay [18] was “inactive” in each case. Also, in assay [15], the activation is -3.46%. Moreover, the max response in assay [19] is -14.4%.
`Clc1cccc2ccccc12`: the Potency entry in assay [1], in [6], in assay [8], in [9], in [10] and in assay [11] was “inactive” each time. Also, the Potency entry in [12], in [13], in assay [20], in assay [16], in [17] and in [18] was “inactive” in each case. Moreover, the outcome in assay [2], in [3], in [4], in assay [7] and in assay [14] was inactive. The caspase-3 activation in assay [5] is -0.708%. The max response in [19] was 5.5%.
